Most compounds without a hit are left out; they make up all but 1.3% or so of the library.
PREPL inh: inhibits the human prolyl oligopeptidase-like enzyme. Q4J6C6. recombinant PREPL, fluorescence polarization activity-based probe. inhibition, % at 5.96 µM. actives 0.68% (n = 320,000); in the data active = inhibition above about 43%;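 also: 0% = enzyme with DMSO and 100% = wells lacking enzyme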
Target sequence (Q4J6C6 whole entry, looked up): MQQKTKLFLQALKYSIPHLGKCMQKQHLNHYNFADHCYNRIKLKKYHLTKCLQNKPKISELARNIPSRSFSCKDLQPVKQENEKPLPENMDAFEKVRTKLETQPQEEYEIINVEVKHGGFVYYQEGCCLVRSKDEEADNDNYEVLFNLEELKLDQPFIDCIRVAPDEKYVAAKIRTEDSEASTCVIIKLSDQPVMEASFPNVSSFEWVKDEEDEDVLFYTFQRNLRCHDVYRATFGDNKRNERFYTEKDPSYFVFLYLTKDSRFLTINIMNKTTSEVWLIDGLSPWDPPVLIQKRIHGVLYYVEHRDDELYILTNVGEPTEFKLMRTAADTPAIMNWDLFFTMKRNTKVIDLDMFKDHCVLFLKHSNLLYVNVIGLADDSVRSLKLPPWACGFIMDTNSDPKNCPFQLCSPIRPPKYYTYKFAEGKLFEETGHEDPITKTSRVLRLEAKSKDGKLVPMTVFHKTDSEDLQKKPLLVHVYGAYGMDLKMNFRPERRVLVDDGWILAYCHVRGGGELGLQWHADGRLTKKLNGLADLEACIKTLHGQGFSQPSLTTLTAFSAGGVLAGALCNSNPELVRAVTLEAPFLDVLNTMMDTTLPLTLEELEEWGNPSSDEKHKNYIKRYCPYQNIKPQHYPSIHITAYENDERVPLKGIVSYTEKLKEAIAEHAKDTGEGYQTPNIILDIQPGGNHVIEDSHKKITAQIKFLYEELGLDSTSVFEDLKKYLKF
LYPLA1 counter: blocks human lysophospholipase 1, a PME1 counter-screen; AID 2174; recombinant LYPLA1, FP-Rh probe fluorescence polarization; actives 0.16% (n = 320,000); inhibition, % at 5.9 µM;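 active = inhibition above the mean of all tested compounds plus 3 SD, set per campaign, cut at about 14% in these data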;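 also: inhibitors block serine hydrolase probe labeling of LYPLA1 so polarization falls; 0% = enzyme with DMSO and 100% = wells lacking LYPLA1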
LYPLA2 counter: counter-screen for PME1 inhibitors: inhibitors of human LYPLA2. O95372. recombinant LYPLA2, FP-Rh probe fluorescence polarization. inhibition, % at 5.9 µM. actives 0.38% (n = 320,000);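 active = inhibition above the screen-wide mean plus 3 SD, limit set per campaign, cut at about 26% in these data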;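 also: 0% = LYPLA2 with DMSO and 100% = wells lacking LYPLA2 enzyme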
Fam108B counter: counter-screen for RBBP9 inhibitors: inhibitors of mouse Fam108B | actives 0.33% (n = 300,000) | inhibition, % at 9.51 µM | recombinant Fam108B, FP-Rh probe fluorescence polarization | AID 1947;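 active = inhibition above the screen mean inhibition plus 3 SD, computed separately per campaign, cut at about 18% in these data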;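 also: inhibitors lower polarization as less probe binds the enzyme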
PME-1 inh: PME-1 (human) inhibition. Q9Y570. actives 0.53% (n = 320,000). inhibition, % at 5.9 µM. AID 2130. recombinant PME-1, FP-Rh probe fluorescence polarization;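 active = inhibition above the campaign mean of all compounds plus 3 SD, cut at about 26% in these data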;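 also: competitive labeling of PME-1 active site by serine hydrolase directed probe; 0% = PME-1 with DMSO and 100% = wells lacking PME-1 enzyme; inhibitors block probe labeling so polarization falls and inhibition rises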
LYPLA1 conf: counter-screen for PME1 inhibitors: confirmation of human LYPLA1 inhibitors; shares compounds with LYPLA1 counter; actives 69% (n = 480); inhibition, % at 5.9 µM; recombinant LYPLA1, FP-Rh probe fluorescence polarization;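 active = mean inhibition across replicates above the hit cutoff set in the primary screen, cut at about 15% in these data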;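 also: loss of FP-Rh probe labeling of LYPLA1 seen as lower polarization; 0% = LYPLA1 with DMSO and 100% = wells lacking LYPLA1 enzyme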
Numbers without * were called inactive; x = not tested or not shown; + = active, no number.

SMILES	PREPL inh	LYPLA1 counter	LYPLA2 counter	Fam108B counter	PME-1 inh	LYPLA1 conf
O=C(O)c1ccc(CSc2nc3ccccc3c(=O)n2-c2ccccc2)cc1	-6	17*	22	-2	2	27*
O=C1c2cc(CO)cc(O)c2C(=O)c2c(O[C@@H]3OC(CO)[C@@H](O)[C@@H](O)[C@@H]3O)cccc21 (stereo partly drawn)	-1	3	6	0	2	x
COc1cc(S(=O)(=O)NCc2ccccc2)ccc1-n1cnnn1	3	15*	5	-1	4	2
CC(C)OC(=O)CC(=O)CSc1nc2c(c(-c3cccs3)c1C#N)CCC2	7	-3	-3	-4	2	x
NC(=O)C1CCN(C2=C(NS(=O)(=O)c3ccccc3)C(=O)c3ccccc3C2=O)CC1	-1	1	2	0	2	x
Cc1nc2ccc(C(=O)Nc3cccc([N+](=O)[O-])c3)cc2s1	9	15*	-4	3	-1	22*
CC1CC(=O)Nc2ccccc2S1(=O)=O (stereo not drawn)	5	18*	11	-2	5	5
N#CC1=C(N)NC(SCC(=O)O)=C(C#N)C12CCCC2	13	0	0	6	-7	x
CC1=NN(C(=O)c2csc(C(C)C)c2)C(O)(C(F)(F)F)C1 (stereo not drawn)	2	3	2	3	-8	x
COC(=O)c1ccc(COc2ccccc2/C=C(\C#N)C(=O)Nc2ccc(C)cc2C)cc1	4	16*	5	-7	6	-4
O=C(CC1N=C(Cc2ccccc2)NNC1=O)N/N=C/c1ccc([N+](=O)[O-])cc1 (stereo not drawn)	-2	26*	-3	1	11	23*
Cc1ccc(CC(=O)N2CCN(c3cccc(C(F)(F)F)c3)CC2)cc1	1	-1	4	-2	1	x
COc1ccc(Cl)cc1N(CC(=O)NCCSc1ccccn1)S(=O)(=O)c1ccccc1	-3	-4	-4	2	2	x
CCCCNC(=O)Oc1ccc(C(=O)N2c3ccccc3NC(=O)C2C)cc1 (stereo not drawn)	2	0	-2	4	8	x
C#CCOCCOCCOCCNc1nc(N2CCN(C(=O)[C@H]([C@@H](C)CC)n3cc([C@@H](N)Cc4ccc(O)cc4)nn3)CC2)nc(N2CCN(C(=O)[C@H](Cc3ccc(O)cc3)n3cc([C@@H](N)CC(C)C)nn3)CC2)n1	12	-1	-1	3	1	x
COc1ccc(N2CCN(C(=O)C3CCCN(S(=O)(=O)c4ccc(F)cc4)C3)CC2)cc1 (stereo not drawn)	9	3	2	2	1	x
COCC(CN1CCN(C2=NS(=O)(=O)c3ccccc32)CC1)OC(=O)c1ccccc1 (stereo not drawn)	2	-1	2	-4	-2	x
CCN1C(=O)c2cccc3c(N)ccc(c23)C1=O	12	15*	23	12	23	12
CCN(c1ccc(NC(=O)c2ccc(N3CCCC3=O)cc2)cc1)C(C)C	11	16*	0	5	7	17*
Cc1cc2oc(C(=O)Nc3ccc(S(=O)(=O)Nc4onc(C)c4C)cc3)cc(=O)c2cc1Cl	6	20*	9	11	-3	22*
COc1ccc(NC(=O)C2CCCN2C(=O)Oc2ccccc2)cc1 (stereo not drawn)	-3	-2	-2	-2	-2	x
Cc1ccc(CNC(=O)C2CCN(S(=O)(=O)c3ccc4c(c3)CC(C)N4C(=O)C3CCC3)CC2)o1 (stereo not drawn)	13	16*	12	-5	5	19*
Cc1noc(NS(=O)(=O)c2ccc(N/C=C\C(=O)c3ccc(Br)cc3)cc2)c1C	11	16*	8	3	10	34*
COc1ccc(OC)c(NC(=O)C2CCC(CNc3c(N4CCC(C)CC4)c(=O)c3=O)CC2)c1 (stereo not drawn)	21	45*	6	-2	-1	44*
COc1[nH]c(/N=C/c2ccccc2)c(C#N)c1C#N	29	17*	21	17	20	17*
SMILES	PREPL inh	LYPLA1 counter	LYPLA2 counter	Fam108B counter	PME-1 inh	LYPLA1 conf
CC(OC(=O)c1nc(Cl)ccc1Cl)C(=O)NC1CCCCC1C (stereo not drawn)	9	16*	20	x	16	-2
Cc1cc(/C=N/NC(N)=S)c(C)n1-c1ccc(Cl)cc1	29	3	4	-4	4	x
COc1ccccc1NS(=O)(=O)c1cccc(C(=O)N2CCCCCCC2)c1	1	3	2	5	18	x
O=C(NC1CCCC1)c1ccc2nc[nH]c2c1	5	2	1	2	-2	x
c1coc(-c2nc3ccccc3nc2-c2ccco2)c1	32	-1	7	15	8	x
O=C(NNc1ccccc1[N+](=O)[O-])Nc1ccc(F)cc1	16	-2	17	-6	5	x
CCOCCn1c(=NC(=O)c2ccc(S(=O)(=O)N3CCOCC3)cc2)sc2cc(S(N)(=O)=O)ccc21	-4	15*	15	-1	9	15*
O=c1c2ccccc2nc(N/N=C/c2ccc(O)cc2)n1O	1	0	-9	1	-9	x
COc1cc2[nH]c(=O)n(CCCCCC(=O)N3CC=C(c4ccccc4)CC3)c(=O)c2cc1OC	-19	17*	21	-7	-2	18*
Cc1cc(C)c(S(=O)(=O)NCC(c2ccco2)N2CCc3ccccc3C2)c(C)c1 (stereo not drawn)	-8	-2	0	-12	-2	x
C/C(=N/NC(=O)c1cc2ccccc2cc1O)C1C(=O)c2ccccc2C1=O	33	63*	24	75*	79*	57*
C=CCn1c(O)c(N=NC(=S)Nc2ccc(OC)cc2)c2ccccc21	2	30*	7	13	-6	33*
COC(=O)C(=C/C=C/N1CCOCC1)C(=O)OC	13	15*	14	6	7	-1
COc1ccc(CN(C)Cc2nc3scc(-c4ccccc4)c3c(=O)[nH]2)cc1OC	3	-4	-10	1	-1	x
Cc1cccc(C(=O)NC(NCc2ccco2)C(Cl)(Cl)Cl)c1 (stereo not drawn)	-2	17*	5	3	7	4
COCCn1c(C)c(C)c(S(=O)(=O)c2ccccc2)c1N	15	16*	17	14	16	13
CC(=O)Nc1ccc(NC(=O)[C@@H]2CCCN2S(=O)(=O)c2ccc3c(c2)OCCO3)cc1	-1	-4	-1	-2	-5	x
Cc1nc2nc(C)c(CCC(=O)O)c(C)n2n1	9	-1	-8	-3	-2	x
Cc1cc(C)c2c(N)c(C(=O)Nc3ncc(C)s3)sc2n1	13	28*	-6	-7	5	21*
O=C(COc1ccc2c(c1)OCO2)Nc1nccs1	-7	-1	0	1	-2	x
CS(=O)(=O)N1CCN=C1SCc1ccc([N+](=O)[O-])cc1	0	+	5	4	4	0
